Measurements: article PMC11006913

Legend:
Experiment in all cases: PBM; 200 nM protein, PBS
Conditions in all cases: dsDNA, one strand shown
HESX1 [1] = target: HESX1 (Homo sapiens, UniProt Q9UBX0 95-180, R165K)
SHOX [2] = target: SHOX (Homo sapiens, UniProt O15266 103-189)
ALX4 = ALX4 (Homo sapiens, UniProt Q9H161 200-286, Q225E)
HESX1 [3] = target: HESX1 (Homo sapiens, UniProt Q9UBX0 95-180)
MSX2 = MSX2 (Homo sapiens, UniProt P35548 130-214, R199I)
ALX1 [4] = target: ALX1 (Homo sapiens, UniProt Q15699 118-204, L144V)
ALX3 [5] = target: ALX3 (Homo sapiens, UniProt O95076 139-225, N203Q)
SHOX [6] = target: SHOX (Homo sapiens, UniProt O15266 103-189, R173C)
ALX1 [7] = target: ALX1 (Homo sapiens, UniProt Q15699 118-204, L144R)
ALX3 [8] = target: ALX3 (Homo sapiens, UniProt O95076 139-225)
PROP1 [9] = target: PROP1 (Homo sapiens, UniProt O75360 56-141)
HESX1 [10] = target: HESX1 (Homo sapiens, UniProt Q9UBX0 95-180, R109Q)
PROP1 [11] = target: PROP1 (Homo sapiens, UniProt O75360 56-141, R99H)
ALX3 [12] = target: ALX3 (Homo sapiens, UniProt O95076 139-225, L168Q)
HESX1 [13] = target: HESX1 (Homo sapiens, UniProt Q9UBX0 95-180, P111T)
ALX3 [14] = target: ALX3 (Homo sapiens, UniProt O95076 139-225, L168V)
PROP1 [15] = target: PROP1 (Homo sapiens, UniProt O75360 56-141, F88S)
HESX1 [16] = target: HESX1 (Homo sapiens, UniProt Q9UBX0 95-180, F115L)
ALX1 [17] = target: ALX1 (Homo sapiens, UniProt Q15699 118-204)
ALX3 [18] = target: ALX3 (Homo sapiens, UniProt O95076 139-225, N203S)
Sequence of ALX3 (Homo sapiens, UniProt O95076 139-225, N203S) (O95076 139-225 N203S): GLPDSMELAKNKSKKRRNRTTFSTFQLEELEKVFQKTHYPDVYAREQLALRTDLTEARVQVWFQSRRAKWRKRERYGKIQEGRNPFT

Sequence of HESX1 (Homo sapiens, UniProt Q9UBX0 95-180, R109Q) (Q9UBX0 95-180 R109Q): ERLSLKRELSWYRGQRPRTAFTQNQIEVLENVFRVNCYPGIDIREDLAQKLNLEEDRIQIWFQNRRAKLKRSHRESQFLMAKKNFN
Sequence of PROP1 (Homo sapiens, UniProt O75360 56-141, F88S) (O75360 56-141 F88S): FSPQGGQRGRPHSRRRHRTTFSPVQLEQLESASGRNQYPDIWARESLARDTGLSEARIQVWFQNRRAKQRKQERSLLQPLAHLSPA
Sequence of ALX4 (Q9H161 200-286 Q225E): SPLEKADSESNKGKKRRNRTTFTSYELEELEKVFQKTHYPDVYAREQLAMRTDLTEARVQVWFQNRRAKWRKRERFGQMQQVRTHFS
Sequence of ALX3 (Homo sapiens, UniProt O95076 139-225, L168Q) (O95076 139-225 L168Q): as the sequence (O95076 139-225 N203S) above, with L30Q, S65N counted along it
Sequence of SHOX (Homo sapiens, UniProt O15266 103-189) (O15266 103-189): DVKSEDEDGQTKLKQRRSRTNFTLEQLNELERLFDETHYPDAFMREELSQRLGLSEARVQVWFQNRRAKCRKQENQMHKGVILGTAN
Sequence of HESX1 (Homo sapiens, UniProt Q9UBX0 95-180, P111T) (Q9UBX0 95-180 P111T): as the sequence (Q9UBX0 95-180 R109Q) above, with Q15R, P17T counted along it
Sequence of HESX1 (Homo sapiens, UniProt Q9UBX0 95-180, F115L) (Q9UBX0 95-180 F115L): as the sequence (Q9UBX0 95-180 R109Q) above, with Q15R, F21L counted along it
Sequence of HESX1 (Homo sapiens, UniProt Q9UBX0 95-180, R165K) (Q9UBX0 95-180 R165K): as the sequence (Q9UBX0 95-180 R109Q) above, with Q15R, R71K counted along it
Sequence of SHOX (Homo sapiens, UniProt O15266 103-189, R173C) (O15266 103-189 R173C): as the sequence (O15266 103-189) above, with R71C counted along it
Sequence of PROP1 (Homo sapiens, UniProt O75360 56-141) (O75360 56-141): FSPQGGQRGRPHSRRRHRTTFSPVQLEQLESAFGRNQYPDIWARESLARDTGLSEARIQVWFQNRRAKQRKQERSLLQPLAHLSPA
Sequence of ALX3 (Homo sapiens, UniProt O95076 139-225) (O95076 139-225): as the sequence (O95076 139-225 N203S) above, with S65N counted along it
Sequence of ALX1 (Homo sapiens, UniProt Q15699 118-204) (Q15699 118-204): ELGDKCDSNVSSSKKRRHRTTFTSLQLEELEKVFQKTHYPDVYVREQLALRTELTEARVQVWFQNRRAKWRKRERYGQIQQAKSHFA
Sequence of HESX1 (Homo sapiens, UniProt Q9UBX0 95-180) (Q9UBX0 95-180): as the sequence (Q9UBX0 95-180 R109Q) above, with Q15R counted along it
Sequence of ALX3 (Homo sapiens, UniProt O95076 139-225, L168V) (O95076 139-225 L168V): as the sequence (O95076 139-225 N203S) above, with L30V, S65N counted along it
Sequence of ALX3 (Homo sapiens, UniProt O95076 139-225, N203Q) (O95076 139-225 N203Q): as the sequence (O95076 139-225 N203S) above, with S65Q counted along it
Sequence of ALX1 (Homo sapiens, UniProt Q15699 118-204, L144R) (Q15699 118-204 L144R): as the sequence (Q15699 118-204) above, with L27R counted along it
Sequence of ALX1 (Homo sapiens, UniProt Q15699 118-204, L144V) (Q15699 118-204 L144V): as the sequence (Q15699 118-204) above, with L27V counted along it
Sequence of MSX2 (P35548 130-214 R199I): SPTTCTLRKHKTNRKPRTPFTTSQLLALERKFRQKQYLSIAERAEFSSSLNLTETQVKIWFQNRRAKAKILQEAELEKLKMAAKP
Sequence of PROP1 (Homo sapiens, UniProt O75360 56-141, R99H) (O75360 56-141 R99H): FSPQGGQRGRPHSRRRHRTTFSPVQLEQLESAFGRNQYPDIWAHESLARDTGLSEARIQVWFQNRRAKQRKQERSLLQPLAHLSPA

Sequence	binding signal (HESX1 [1])	binding signal (SHOX [2])	binding signal (ALX4)	binding signal (HESX1 [3])	binding signal (MSX2)	binding signal (ALX1 [4])	binding signal (ALX3 [5])	binding signal (SHOX [6])	binding signal (ALX1 [7])	binding signal (ALX3 [8])	binding signal (PROP1 [9])	binding signal (HESX1 [10])	binding signal (PROP1 [11])	binding signal (ALX3 [12])	binding signal (HESX1 [13])	binding signal (ALX3 [14])	binding signal (PROP1 [15])	binding signal (HESX1 [16])	binding signal (ALX1 [17])	binding signal (ALX3 [18])
AATTAGTA	11.7 upbm affinity estimate (log intensity, higher = more binding, comparable within an allelic series)	11.6 upbm affinity estimate (log intensity, higher = more binding, comparable within an allelic series)	12.9 upbm affinity estimate (log intensity, higher = more binding, comparable within an allelic series)	11.7 upbm affinity estimate (log intensity, higher = more binding, comparable within an allelic series)	12.3 upbm affinity estimate (log intensity, higher = more binding, comparable within an allelic series)	11.7 upbm affinity estimate (log intensity, higher = more binding, comparable within an allelic series)	8.49 upbm affinity estimate (log intensity, higher = more binding, comparable within an allelic series)	9.25 upbm affinity estimate (log intensity, higher = more binding, comparable within an allelic series)	11.2 upbm affinity estimate (log intensity, higher = more binding, comparable within an allelic series)	12.3 upbm affinity estimate (log intensity, higher = more binding, comparable within an allelic series)	11 upbm affinity estimate (log intensity, higher = more binding, comparable within an allelic series)	9.01 upbm affinity estimate (log intensity, higher = more binding, comparable within an allelic series)	11 upbm affinity estimate (log intensity, higher = more binding, comparable within an allelic series)	10.4 upbm affinity estimate (log intensity, higher = more binding, comparable within an allelic series)	10.5 upbm affinity estimate (log intensity, higher = more binding, comparable within an allelic series)	9.94 upbm affinity estimate (log intensity, higher = more binding, comparable within an allelic series)	7.8 upbm affinity estimate (log intensity, higher = more binding, comparable within an allelic series)	7.68 upbm affinity estimate (log intensity, higher = more binding, comparable within an allelic series)	12.3 upbm affinity estimate (log intensity, higher = more binding, comparable within an allelic series)	8.57 upbm affinity estimate (log intensity, higher = more binding, comparable within an allelic series)
AATTAAAT	11.5 upbm affinity estimate (log intensity, higher = more binding, comparable within an allelic series)	11.5 upbm affinity estimate (log intensity, higher = more binding, comparable within an allelic series)	13.1 upbm affinity estimate (log intensity, higher = more binding, comparable within an allelic series)	11.6 upbm affinity estimate (log intensity, higher = more binding, comparable within an allelic series)	12.4 upbm affinity estimate (log intensity, higher = more binding, comparable within an allelic series)	11.5 upbm affinity estimate (log intensity, higher = more binding, comparable within an allelic series)	8.52 upbm affinity estimate (log intensity, higher = more binding, comparable within an allelic series)	9.35 upbm affinity estimate (log intensity, higher = more binding, comparable within an allelic series)	11.3 upbm affinity estimate (log intensity, higher = more binding, comparable within an allelic series)	12.5 upbm affinity estimate (log intensity, higher = more binding, comparable within an allelic series)	11.6 upbm affinity estimate (log intensity, higher = more binding, comparable within an allelic series)	8.88 upbm affinity estimate (log intensity, higher = more binding, comparable within an allelic series)	11.4 upbm affinity estimate (log intensity, higher = more binding, comparable within an allelic series)	10.5 upbm affinity estimate (log intensity, higher = more binding, comparable within an allelic series)	10.3 upbm affinity estimate (log intensity, higher = more binding, comparable within an allelic series)	10.2 upbm affinity estimate (log intensity, higher = more binding, comparable within an allelic series)	7.81 upbm affinity estimate (log intensity, higher = more binding, comparable within an allelic series)	7.97 upbm affinity estimate (log intensity, higher = more binding, comparable within an allelic series)	12.2 upbm affinity estimate (log intensity, higher = more binding, comparable within an allelic series)	8.68 upbm affinity estimate (log intensity, higher = more binding, comparable within an allelic series)
AATTAGCG	11.8 upbm affinity estimate (log intensity, higher = more binding, comparable within an allelic series)	12 upbm affinity estimate (log intensity, higher = more binding, comparable within an allelic series)	13.1 upbm affinity estimate (log intensity, higher = more binding, comparable within an allelic series)	11.9 upbm affinity estimate (log intensity, higher = more binding, comparable within an allelic series)	12.4 upbm affinity estimate (log intensity, higher = more binding, comparable within an allelic series)	11.7 upbm affinity estimate (log intensity, higher = more binding, comparable within an allelic series)	8.21 upbm affinity estimate (log intensity, higher = more binding, comparable within an allelic series)	9.63 upbm affinity estimate (log intensity, higher = more binding, comparable within an allelic series)	11.3 upbm affinity estimate (log intensity, higher = more binding, comparable within an allelic series)	12.4 upbm affinity estimate (log intensity, higher = more binding, comparable within an allelic series)	11.2 upbm affinity estimate (log intensity, higher = more binding, comparable within an allelic series)	8.95 upbm affinity estimate (log intensity, higher = more binding, comparable within an allelic series)	11.2 upbm affinity estimate (log intensity, higher = more binding, comparable within an allelic series)	10.4 upbm affinity estimate (log intensity, higher = more binding, comparable within an allelic series)	10.6 upbm affinity estimate (log intensity, higher = more binding, comparable within an allelic series)	9.93 upbm affinity estimate (log intensity, higher = more binding, comparable within an allelic series)	7.48 upbm affinity estimate (log intensity, higher = more binding, comparable within an allelic series)	7.68 upbm affinity estimate (log intensity, higher = more binding, comparable within an allelic series)	12.6 upbm affinity estimate (log intensity, higher = more binding, comparable within an allelic series)	8.38 upbm affinity estimate (log intensity, higher = more binding, comparable within an allelic series)
GACAATTA	11.7 upbm affinity estimate (log intensity, higher = more binding, comparable within an allelic series)	11.6 upbm affinity estimate (log intensity, higher = more binding, comparable within an allelic series)		12 upbm affinity estimate (log intensity, higher = more binding, comparable within an allelic series)	12.7 upbm affinity estimate (log intensity, higher = more binding, comparable within an allelic series)			9.21 upbm affinity estimate (log intensity, higher = more binding, comparable within an allelic series)				8.59 upbm affinity estimate (log intensity, higher = more binding, comparable within an allelic series)	10.8 upbm affinity estimate (log intensity, higher = more binding, comparable within an allelic series)		10.4 upbm affinity estimate (log intensity, higher = more binding, comparable within an allelic series)			7.41 upbm affinity estimate (log intensity, higher = more binding, comparable within an allelic series)		
CAATTACA	11.6 upbm affinity estimate (log intensity, higher = more binding, comparable within an allelic series)	11.4 upbm affinity estimate (log intensity, higher = more binding, comparable within an allelic series)		11.9 upbm affinity estimate (log intensity, higher = more binding, comparable within an allelic series)	12.5 upbm affinity estimate (log intensity, higher = more binding, comparable within an allelic series)			9.07 upbm affinity estimate (log intensity, higher = more binding, comparable within an allelic series)				8.6 upbm affinity estimate (log intensity, higher = more binding, comparable within an allelic series)	10.8 upbm affinity estimate (log intensity, higher = more binding, comparable within an allelic series)		10.2 upbm affinity estimate (log intensity, higher = more binding, comparable within an allelic series)			7.44 upbm affinity estimate (log intensity, higher = more binding, comparable within an allelic series)		
CTTGCGGC	6.55 upbm affinity estimate (log intensity, higher = more binding, comparable within an allelic series)	7.11 upbm affinity estimate (log intensity, higher = more binding, comparable within an allelic series)		6.49 upbm affinity estimate (log intensity, higher = more binding, comparable within an allelic series)				7.22 upbm affinity estimate (log intensity, higher = more binding, comparable within an allelic series)				6.47 upbm affinity estimate (log intensity, higher = more binding, comparable within an allelic series)			6.52 upbm affinity estimate (log intensity, higher = more binding, comparable within an allelic series)			6.53 upbm affinity estimate (log intensity, higher = more binding, comparable within an allelic series)		
AATTAGTG	12.1 upbm affinity estimate (log intensity, higher = more binding, comparable within an allelic series)	12 upbm affinity estimate (log intensity, higher = more binding, comparable within an allelic series)	13.2 upbm affinity estimate (log intensity, higher = more binding, comparable within an allelic series)	12.2 upbm affinity estimate (log intensity, higher = more binding, comparable within an allelic series)	12.6 upbm affinity estimate (log intensity, higher = more binding, comparable within an allelic series)	11.8 upbm affinity estimate (log intensity, higher = more binding, comparable within an allelic series)	8.36 upbm affinity estimate (log intensity, higher = more binding, comparable within an allelic series)	9.65 upbm affinity estimate (log intensity, higher = more binding, comparable within an allelic series)	11.4 upbm affinity estimate (log intensity, higher = more binding, comparable within an allelic series)	12.4 upbm affinity estimate (log intensity, higher = more binding, comparable within an allelic series)	11.3 upbm affinity estimate (log intensity, higher = more binding, comparable within an allelic series)	9.26 upbm affinity estimate (log intensity, higher = more binding, comparable within an allelic series)	11.4 upbm affinity estimate (log intensity, higher = more binding, comparable within an allelic series)	10.7 upbm affinity estimate (log intensity, higher = more binding, comparable within an allelic series)	10.9 upbm affinity estimate (log intensity, higher = more binding, comparable within an allelic series)	10.1 upbm affinity estimate (log intensity, higher = more binding, comparable within an allelic series)	7.69 upbm affinity estimate (log intensity, higher = more binding, comparable within an allelic series)	7.88 upbm affinity estimate (log intensity, higher = more binding, comparable within an allelic series)	12.5 upbm affinity estimate (log intensity, higher = more binding, comparable within an allelic series)	8.46 upbm affinity estimate (log intensity, higher = more binding, comparable within an allelic series)
CCTTCGAG	6.45 upbm affinity estimate (log intensity, higher = more binding, comparable within an allelic series)	7.09 upbm affinity estimate (log intensity, higher = more binding, comparable within an allelic series)		6.39 upbm affinity estimate (log intensity, higher = more binding, comparable within an allelic series)				7.23 upbm affinity estimate (log intensity, higher = more binding, comparable within an allelic series)				6.55 upbm affinity estimate (log intensity, higher = more binding, comparable within an allelic series)			6.56 upbm affinity estimate (log intensity, higher = more binding, comparable within an allelic series)			6.63 upbm affinity estimate (log intensity, higher = more binding, comparable within an allelic series)		
